# Laboratory results reported in the supplement of paper PMC7156485.
# System: HCC1569
# Assay: H1.0 immunofluorescence intensity relative to DMSO (% of DMSO); higher = stronger H1.0 induction, active = 140 or more
# Details: concentration: 10 µM; 24 h
# Method in brief: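 Using 384-well plates with 800 cells per well in RPMI plus 10% FBS, HCC1569 and TDF cells were exposed to compounds at 10 µM, in triplicate, for 24 h at 37 °C. Imaging of six fields per well at ×10 followed H1.0 and DAPI staining. The reported quantity, H1.0 nuclear intensity or cell number, is a median of replicates given as percent of the plate control, and HCC1569 values were smoothed for positional effects.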
# 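Further: TDF is a line of transformed human dermal fibroblasts of mesenchymal origin.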
row,SMILES,H1.0 immunofluorescence intensity
1,"O.Oc1cc(O)c2c(c1)OC(c1ccc(O)c(O)c1)C(O)C2 (single isomer, unassigned; (+)) [(+)-Catechin Hydrate]",91.7 (inactive)
2,"Nc1c(C(=O)O)c2nc3c(C(=O)O)cccc3oc-2cc1=O [2-amino-3-oxo-3H-phenoxazine-1,9-dicarboxylic acid]",101 (inactive)
3,"C=C1CCC(O)CC1=CC=C1CCCC2(C)C1CCC2C(C)CCC(O)C(C)(C)O [24(R),25-Dihydroxyvitamin D3]",93.7 (inactive)
4,CCCCCC(O)C=CC=CCC=CCCCCC(=O)O (stereo not given),101 (inactive)
5,C=CC1CN2CCC1CC2C(O)c1ccnc2ccc(OC)cc12.C=CC1CN2CCC1CC2C(O)c1ccnc2ccc(OC)cc12.O=S(=O)(O)O (stereo not given) [Quinine sulfate],100 (inactive)
6,Cc1ccccc1C=CC1=NCCN1.O=C(O)C(=O)O [Metrazoline oxalate],124 (inactive)
7,O=C(C=CC=Cc1ccc2c(c1)OCO2)N1CCCCC1 [Piperine],104 (inactive)
8,Fc1ccc(Cl)cc1-c1nc(Nc2ccncc2)c2nccnc2n1,113 (inactive)
9,CSc1cccc(Nc2ncc3cc(-c4c(Cl)cccc4Cl)c(=O)n(C)c3n2)c1,150 (active)
10,Cl.Cl.Nc1nccc(-c2c(-c3ccc(F)cc3)ncn2C2CCCCC2)n1,130 (inactive)
11,CCCCOC(=O)NC(=O)C1c2ccccc2Oc2ccccc21 [butyl 9H-xanthen-9-ylcarbonylcarbamate],107 (inactive)
12,Cl.NC(N)=NC(N)=Nc1cccc(Cl)c1 [1-(m-Chlorophenyl)-biguanide hydrochloride],97.1 (inactive)
13,CCCCCC=CCC(O)C=Cc1cccc(CC(O)CCCCO)n1 (stereo not given),113 (inactive)
14,O=C(O)CP(=O)(O)O [Phosphonoacetic acid],96.9 (inactive)
15,O=C1C(=Cc2ccc(O)c(O)c2)Oc2c1ccc(OC1OC(CO)C(O)C(O)C1O)c2O (stereo not given) [Maritimein],99.6 (inactive)
16,Cl.O=C(NCCCCN1CCN(c2cccc(Cl)c2Cl)CC1)c1ccc2c(c1)Cc1ccccc1-2,116 (inactive)
17,O=C(NOCC1CC1)c1ccc(F)c(F)c1Nc1ccc(I)cc1Cl,116 (inactive)
18,Cl.O.O=C(O)CN(CCN(CC(=O)O)Cc1ccccc1O)Cc1ccccc1O,90.1 (inactive)
19,C[C@@H](Oc1cc(-c2cnn(C3CCNCC3)c2)cnc1N)c1c(Cl)ccc(F)c1Cl,136 (inactive)
20,O=C(Cc1ccc(Cl)c(Cl)c1)OCCN1CCCC1.O=C(O)C(=O)O [AC 915 oxalate],99 (inactive)

row,SMILES,H1.0 immunofluorescence intensity
1,CCCCCCCCC=CCCCCCCCC(=O)NCCO [N-Oleoylethanolamine],115 (inactive)
2,CC(Cc1ccccc1)(NC(=O)CN)c1ccccc1.Cl (stereo not given),91.3 (inactive)
3,COc1cccc(OC)c1OCCNCC1CSc2ccccc2O1.Cl (stereo not given) [Benoxathian hydrochloride],92 (inactive)
4,O=c1c(O)c(-c2ccc(O)cc2O)oc2cc(O)cc(O)c12 [Morine],82.4 (inactive)
5,CC(C)(C)NCC(O)c1ccc(O)c(CO)c1.CC(C)(C)NCC(O)c1ccc(O)c(CO)c1.O=S(=O)(O)O (stereo not given) [Albuterol hemisulfate],107 (inactive)
6,Nc1nc(N)nc(-c2cc(Cl)ccc2Cl)n1 [Irsogladine],107 (inactive)
7,COc1cc(C2Oc3cc(C4Oc5cc(O)cc(O)c5C(=O)C4O)ccc3OC2CO)ccc1O (stereo not given) [Silymarin],88.3 (inactive)
8,CN(C)CCCOc1nn(Cc2ccccc2)c2ccccc12 [Benzydamine],103 (inactive)
9,"COc1cc2c3cc1Oc1cc(ccc1O)CC1c4c(cc(OC)c(O)c4Oc4ccc(cc4)CC3N(C)CC2)CC[N+]1(C)C.Cl.[Cl-] (single isomer, unassigned; (+)) [(+)-Tubocuraraine chloride]",99.2 (inactive)
10,N#Cc1cnc2cnc(NCc3cccnc3)cc2c1Nc1ccc(F)c(Cl)c1 [Tpl2 Kinase Inhibitor],185 (active)
11,COc1cc2c(cc1OC)-c1cc(=Nc3c(C)cc(C)cc3C)n(C)c(=O)n1CC2.Cl [Trequinsin.HCl],118 (inactive)
12,Cn1c(=O)c2[nH]cnc2n(C)c1=O [Theophylline],103 (inactive)
13,Cl.Cl.Fc1ccc(C(c2ccc(F)cc2)N2CCN(CC=Cc3ccccc3)CC2)cc1 [Flunarizine.2HCl],112 (inactive)
14,NS(=O)(=O)c1cccc2c1c([N+](=O)[O-])cc1nc([O-])c([O-])nc12.[Na+].[Na+] [NBQX disodium],91.8 (inactive)
15,COc1cc(CCC(C)=O)ccc1O [Vannilylacetone],93.5 (inactive)
16,COc1ccc(Cl)cc1C(=O)NCCc1ccc(S(=O)(=O)NC(=O)NC2CCCCC2)cc1 [Glibenclamide],90.3 (inactive)
17,Cl.NOCC(=O)O.NOCC(=O)O [O-(Carboxymethyl)hydroxylamine hemihydrochloride],105 (inactive)
18,O=c1cc(-c2ccc(O)cc2)oc2c(C3OC(CO)C(O)C(O)C3O)c(O)cc(O)c12 (stereo not given) [Vitexin],85.1 (inactive)
19,CCOC(=O)C(CCc1ccccc1)NC(C)C(=O)N1Cc2ccccc2CC1C(=O)O (stereo not given) [Quinapril],101 (inactive)
20,"Cc1cc2cc3c(C)cc(=O)oc3c(C)c2o1 [4,5',8-Trimethylpsoralen]",87.5 (inactive)
